These results are taken from PubChem BioAssay (Tox21).

Values joined by “and” are separate entries in the source; they are usually repeats but may differ in a detail not shown here. Equal values may be shown once. Records with an inconclusive call do not appear. Unmarked numbers belong to inactive results. Active and inactive are the calls of the source. Unless noted, calls come from the whole dose curve; as a rule, active = well fitted curve in the direction sought with a large enough effect in the repeat runs; inconclusive = weak or mixed curves; inactive = no such curve, though single readings can be large; an effect the other way counts as inactive or inconclusive.

Experiment [1] in a line: qHTS assay to identify small molecule agonists of the RXR signaling pathway - cell viability counter screen (AID 1159529). Note: nearly all actives have a fitted effect of over 50% in size. In a few lines:
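Compounds dissolved in DMSO were pinned onto HEK 293T cells carrying a beta-lactamase reporter under RXR-alpha control and incubated 16 hr. Cytotoxicity was then quantified by CellTiter-Glo luminescence.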

Experiment [2] can be described thus: qHTS assay to identify small molecule antagonists of the retinoid acid receptor (RAR) signaling pathway - cell viability counter screen (AID 1159551). Note: nearly all actives have a fitted effect of over 35% in size. In a few lines:
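C3RL4 cells were seeded overnight at 37 C, then treated with compounds plus 1 uM (final) retinol for 6 h at 37 C. Viability was read as ATP by CellTiter-Glo luminescence after 30 min at room temperature.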
A general note: Quantitative high-throughput screening tests each substance at several concentrations.

Experiment [3] addresses Luciferin 4-monooxygenase (Photinus pyralis) (UniProt P08659). Kind of experiment: qHTS assay to identify small molecule inhibitors of firefly luciferase (AID 1224835). Note: nearly all actives have a fitted effect of over 25% in size. In a few lines: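 Quantitative HTS format; KM concentrations of both substrates. Purified P. pyralis FLuc activity quantified from luminescence images.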
Experiment [4] in a line: qHTS assay to identify small molecule antagonists of the constitutive androstane receptor (CAR) signaling pathway - cell viability counter screen (AID 1224837). Note: nearly all actives have a fitted effect of over 45% in size. In a few lines: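 HepG2 cells stably expressing hCAR and a CYP2B6-2.2kb reporter were plated and pre-incubated 4 hr at 37 C/5% CO2, then given compounds at 15 concentrations plus 50 nM CITCO (final). After 23 hr, viability was read by CellTiter-Fluor fluorescence.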

Experiment [5] deals with Nuclear receptor subfamily 1 group I member 3 (Homo sapiens) (UniProt Q14994). Briefly: qHTS assay to identify small molecule antagonists of the constitutive androstane receptor (CAR) signaling pathway (AID 1224838). Note: nearly all actives have a fitted effect of over 40% in size. In a few lines: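 HepG2 cells stably co-transfected with hCAR and a CYP2B6-2.2kb luciferase reporter were seeded 4 h before compound addition at 15 concentrations. Cells were stimulated with 50 nM CITCO (final) for 24 h at 37 C; luciferase luminescence was then read.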
Nuclear receptor subfamily 1 group I member 3 (Homo sapiens), sequence (Q14994 whole entry, looked up): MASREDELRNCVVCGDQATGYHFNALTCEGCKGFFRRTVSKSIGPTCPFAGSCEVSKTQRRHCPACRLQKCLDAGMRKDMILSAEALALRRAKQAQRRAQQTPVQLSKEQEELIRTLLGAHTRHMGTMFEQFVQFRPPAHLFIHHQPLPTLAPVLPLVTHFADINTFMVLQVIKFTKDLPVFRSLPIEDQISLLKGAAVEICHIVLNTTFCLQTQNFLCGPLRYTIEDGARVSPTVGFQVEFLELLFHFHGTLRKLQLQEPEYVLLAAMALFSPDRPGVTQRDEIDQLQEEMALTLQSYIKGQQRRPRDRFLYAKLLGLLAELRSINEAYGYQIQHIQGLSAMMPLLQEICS

For experiment [6] the target is unchanged. Kind of experiment: qHTS assay to identify small molecule agonists of the constitutive androstane receptor (CAR) signaling pathway (AID 1224839). For activation: series mostly up to about 92 µM. Note: nearly all actives have a fitted effect of over 15% in size. In short, it runs like this: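 Compounds tested at 15 concentrations on HepG2 cells stably harbouring hCAR and CYP2B6-2.2kb reporter constructs, co-treated with PK11195 (0.75 uM final), 24 h at 37 C; luminescent reporter signal quantified.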

A short description of experiment [7]: qHTS assay to identify small molecule antagonists of the estrogen related receptor signaling pathway with the pleiotropic PPARgamma coactivator (PGC) from Tox21 10K library - cell viability counter screen (AID 1224840; active = well fitted cell-killing curve with a large enough effect in the repeat runs, not every such curve was filed as active; note: nearly all actives have a fitted effect of over 40% in size). In short, it runs like this: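 PGC/ERR cells were seeded at 2,000 cells/well and left 6 hours at 37 C/5% CO2 before pin-tool addition of compounds in DMSO. After 17.5 hours at 37 C, CellTiter-Fluor was added and fluorescence read 30 minutes later.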

Experiment [8] is described as follows: qHTS assay to identify small molecule antagonists of the estrogen related receptor signaling pathway with the pleiotropic PPARgamma coactivator (PGC) from Tox21 10K library (AID 1224841; call rule not given here; note: actives are mostly falling curves and most rising ones were filed inactive; nearly all actives have a fitted effect of over 50% in size). In a few lines:
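PGC/ERR reporter cells were seeded at 2,000 cells/well and held 6 hours at 37 C/5% CO2 before pin-tool addition of compounds in DMSO. After 18 hours at 37 C, One-Glo was added and luminescence read after 30 minutes at room temperature.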

Experiment [9] is described as follows: qHTS assay to identify small molecule antagonists of the retinoic acid receptor (RAR) signaling pathway (AID 1159552; note: nearly all actives have a fitted effect of over 50% in size). In a few lines:
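Test chemicals and DMSO controls were pin-transferred onto C3RL4 cells a day after seeding; retinol (1 uM final) followed at once. Luminescent reporter output was quantified after 6 hr of co-incubation and 30 min with detection reagent.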

A short description of experiment [10]: qHTS assay to identify small molecule antagonists of the estrogen related receptor (ERR) signaling pathway from Tox21 library - cell viability counter screen (AID 1224834). Note: nearly all actives have a fitted effect of over 30% in size. In short, it runs like this:
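ERR reporter cells were plated 6 h before compound addition, then exposed to test compounds in DMSO for 17.5 h at 37 C. Viability was read as CellTiter-Fluor fluorescence after a 30-minute incubation at 37 C.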

Experiment [11] is described as follows: qHTS assay to identify small molecule agonists of the constitutive androstane receptor (CAR) signaling pathway - cell viability counter screen (AID 1224836). Note: nearly all actives have a fitted effect of over 45% in size. In short, it runs like this:
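23 h treatment, 37 C, 5% CO2. Cell line: HepG2 stably expressing hCAR with a CYP2B6-2.2kb construct. Co-treatment: PK11195, 0.75 uM final. Read-out: CellTiter-Fluor fluorescence intensity.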

For experiment [12], the target named is Thyrotropin receptor (Homo sapiens) (UniProt P16473). Briefly: qHTS assay to identify small molecule agonists of the thyroid stimulating hormone receptor (TSHR) signaling pathway (AID 1224843; calls by dose curve; note: nearly all actives have a fitted effect of over 45% in size). In a few lines: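 Cell line HEK293 with TSHR; density 800/well. Exposure 30 min RT. Readout HTRF cAMP (cAMP-d2/anti-cAMP-cryptate), 1 h RT before reading.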
Thyrotropin receptor (Homo sapiens), sequence (P16473 whole entry, looked up): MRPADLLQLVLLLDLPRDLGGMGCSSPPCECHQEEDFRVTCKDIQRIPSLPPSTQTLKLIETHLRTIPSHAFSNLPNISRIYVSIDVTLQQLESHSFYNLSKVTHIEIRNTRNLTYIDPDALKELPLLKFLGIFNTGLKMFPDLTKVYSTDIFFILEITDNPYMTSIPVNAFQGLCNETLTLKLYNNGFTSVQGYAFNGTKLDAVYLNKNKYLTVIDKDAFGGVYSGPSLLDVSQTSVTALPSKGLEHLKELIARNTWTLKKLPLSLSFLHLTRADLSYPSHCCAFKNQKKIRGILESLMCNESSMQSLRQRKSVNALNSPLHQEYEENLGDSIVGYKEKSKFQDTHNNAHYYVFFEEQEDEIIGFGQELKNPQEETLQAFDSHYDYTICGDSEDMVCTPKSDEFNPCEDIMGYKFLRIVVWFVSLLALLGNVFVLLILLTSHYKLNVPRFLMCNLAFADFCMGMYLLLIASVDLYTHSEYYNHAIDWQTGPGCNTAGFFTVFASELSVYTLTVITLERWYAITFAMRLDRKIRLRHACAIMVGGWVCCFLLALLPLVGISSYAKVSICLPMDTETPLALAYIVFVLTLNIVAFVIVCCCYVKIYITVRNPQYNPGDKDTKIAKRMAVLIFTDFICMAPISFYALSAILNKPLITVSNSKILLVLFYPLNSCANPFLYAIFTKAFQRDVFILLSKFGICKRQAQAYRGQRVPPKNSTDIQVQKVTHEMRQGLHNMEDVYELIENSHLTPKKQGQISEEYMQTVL
Experiment [13] can be described thus: qHTS assay to identify small molecule agonists of the retinoic acid receptor (RAR) signaling pathway (AID 1159553). In short, it runs like this: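 C3RL4 cells carrying a RARE luciferase reporter were plated overnight at 37 C, then exposed to compounds in DMSO for 6 hr at 37 C and 5% CO2. Luminescence was read 30 min after luciferase reagent addition at room temperature.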

The nature of experiment [14]: qHTS assay to identify small molecule agonists of the estrogen related receptor signaling pathway with the pleiotropic PPARgamma coactivator (PGC) from Tox21 10K library (AID 1224842). Note: nearly all actives have a fitted effect of over 15% in size. In a few lines: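 PGC/ERR reporter cells (NTP line) were seeded 2,000 per well, rested 6 h at 37 C/5% CO2, then pin-dosed with compounds in DMSO for 18 h at 37 C; luciferase read by One-Glo luminescence after 30 min at room temperature.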
% is set by controls: 0 for no effect and ±100 for the full control effect; potency is the fitted concentration of half-maximal effect.

Luciferin 4-monooxygenase (Photinus pyralis), sequence (P08659 whole entry, looked up): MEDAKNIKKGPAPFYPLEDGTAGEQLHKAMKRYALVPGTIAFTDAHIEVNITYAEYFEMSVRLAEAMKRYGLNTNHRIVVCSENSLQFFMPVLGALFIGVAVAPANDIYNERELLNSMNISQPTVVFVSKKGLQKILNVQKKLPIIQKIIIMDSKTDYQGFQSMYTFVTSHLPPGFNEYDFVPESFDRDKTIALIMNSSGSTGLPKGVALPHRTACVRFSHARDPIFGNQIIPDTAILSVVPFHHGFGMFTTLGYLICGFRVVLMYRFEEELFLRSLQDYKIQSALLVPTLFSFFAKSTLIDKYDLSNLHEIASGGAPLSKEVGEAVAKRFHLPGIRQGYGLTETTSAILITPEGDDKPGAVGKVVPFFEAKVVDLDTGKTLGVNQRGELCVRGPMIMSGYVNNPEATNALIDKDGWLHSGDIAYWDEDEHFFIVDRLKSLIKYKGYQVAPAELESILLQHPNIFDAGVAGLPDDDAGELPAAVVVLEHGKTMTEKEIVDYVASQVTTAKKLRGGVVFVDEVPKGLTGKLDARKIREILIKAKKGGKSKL

With `Clc1ccc(C(c2ccccc2Cl)C(Cl)(Cl)Cl)cc1` (stereo not given), the Potency in experiment [1] is 49.3 µM (active) and 25.6 µM (active); in experiment [6] it was 6.9 µM (active) and 1.6 µM (active); in experiment [8] it was 61.5 µM (active). For the same compound, the Potency result in experiment [2], in [3], in experiment [4], in experiment [5] and in [7] was “inactive” in each case.
As for `C[CH2][Hg][N]1C(=O)C2C(C1=O)C1(Cl)C(Cl)=C(Cl)C2(Cl)C1(Cl)Cl` (stereo not given), the Potency in experiment [1] was 4.14 µM (active); in [9] it was 11.6 µM (active); in [10], 13 µM (active); in experiment [3], 5.35 µM (active); in [11] it was 14.6 µM (active); in experiment [4] it was 13 µM (active). The Potency in experiment [5] is 11.6 µM (active). In addition, the activation in experiment [6] was -23.5% [at 19 µM]; in experiment [12], -16.4% [at 19 µM].
For the compound `c1ccc(Nc2ccc3ccccc3c2)cc1`, the Potency was 43.4 µM (active) in [1]; 3.05 µM (active) and 8.63 µM (active) in experiment [13]; 22.3 µM (active) and 31.7 µM (active) in [3]; 30.5 µM (active) and 48.6 µM (active) in experiment [6]; 27.1 µM (active) and 30.6 µM (active) in [14]; 48.3 µM (active) in experiment [12]. The Potency result in [9], in experiment [10], in experiment [11], in [4], in experiment [5] and in experiment [7] was “inactive” throughout. Further, in [8], the Potency result is “inactive”.
On to `CN(C)C(=S)[S-].CN(C)C(=S)[S-].[Cu+2]`, for which the Potency in experiment [1] is 0.844 µM (active); in experiment [2] it was 16.7 µM (active); in experiment [10], 1.18 µM (active); in experiment [11], 3.73 µM (active); in experiment [4], 1.49 µM (active); in experiment [7], 0.938 µM (active).
On to `COC(=O)N(C(=O)N1COC2(C(=O)OC)Cc3cc(Cl)ccc3C2=N1)c1ccc(OC(F)(F)F)cc1` (stereo not given), for which the Potency entry in experiment [1], in experiment [2], in [3], in experiment [11], in experiment [4] and in experiment [7] was “inactive” each time. In addition, in experiment [12], the Potency entry was “inactive”. In addition, the Potency in experiment [8] was 23.7 µM (active).
Consider `CC1(C)[C@H](C(=O)O[C@H](C#N)c2cccc(Oc3ccccc3)c2)[C@@H]1/C=C(\Cl)C(F)(F)F`, for which the Potency entry in experiment [1], in experiment [2], in experiment [10], in [3], in [4] and in experiment [5] was “inactive” throughout. Moreover, the Potency result in experiment [6], in experiment [7] and in [12] was “inactive” each time.
Consider `SCc1ccco1`, for which the Potency result in [1], in experiment [2], in [3], in experiment [11], in experiment [4] and in experiment [5] was “inactive” each time. The Potency entry in experiment [12] is “inactive”.
For the compound `CCOP(=S)(OCC)SCCS(=O)(=O)CC`, the Potency entry in [1], in experiment [2], in experiment [3], in experiment [11], in experiment [4] and in experiment [7] was “inactive” in each case.
For `CCN(CC)C(=S)[S-].CCN(CC)C(=S)[S-].[Zn+2]`, the Potency in experiment [1] is 1.72 µM (active); in [2], 30.4 µM (active); in [10], 3.41 µM (active); in experiment [3], 35.3 µM (active); in experiment [11], 3.04 µM (active); in experiment [4], 1.36 µM (active). Also, in experiment [7], the Potency is 2.41 µM (active). The Potency entry in experiment [12] was “inactive”.
Consider `ClC1=C(Cl)[C@]2(Cl)[C@H]3[C@H]([C@H]4C=C[C@H]3C4)[C@@]1(Cl)C2(Cl)Cl`, for which the Potency entry in experiment [1], in [2], in [3], in [4], in experiment [5] and in experiment [7] was “inactive” each time. Besides, the results for the Potency in experiment [6] and in experiment [12] were 13.7 µM (active) and 9.69 µM (active), respectively.
With `CCc1nn(C)c(C(=O)NCc2ccc(C(C)(C)C)cc2)c1Cl`, the Potency in experiment [1] was 43.6 µM (active); in [9] it was 27.3 µM (active); in [10] it was 30.6 µM (active); in experiment [8], 0.0611 µM (active). The Potency entry in experiment [3], in experiment [4], in [5], in experiment [6] and in experiment [14] was “inactive” each time.
Turning to `[Cd+2].[Cl-].[Cl-]`, the Potency in experiment [1] was 17.5 µM (active) and 24.5 µM (active); in experiment [10], 24.5 µM (active) and 6.11 µM (active); in experiment [11], 5.49 µM (active) and 9.69 µM (active); in experiment [4] it was 4.36 µM (active) and 9.69 µM (active); in [7], 4.9 µM (active) and 2.73 µM (active). Also, the Potency entry in experiment [2] is “inactive”.
`CCc1cc(C)cc(CC)c1-c1c(OC(=O)C(C)(C)C)n2n(c1=O)CCOCC2`: the Potency entry in [1], in experiment [2], in experiment [3], in experiment [7], in [14] and in [12] was “inactive” in each case. The Potency in experiment [8] is 8.63 µM (active).
`CC(C)CC(C)Nc1ccc(Nc2ccccc2)cc1` (stereo not given): the Potency in experiment [1] is 54 µM (active); in [10] it was 60.1 µM (active); in experiment [3] it was 39.3 µM (active); in [7], 67.4 µM (active); in experiment [8], 60.1 µM (active). Also, the Potency entry in experiment [9], in [13] and in experiment [14] was “inactive” each time.
Regarding `COc1cccc2c1C(=O)c1c(O)c3c(c(O)c1C2=O)C[C@@](O)(C(=O)CO)CC3OC1CC(N2CCOC(OC)C2)C(O)C(C)O1` (stereo not given in full), the Potency result in [1], in experiment [6], in experiment [7], in experiment [14] and in experiment [12] was “inactive” throughout. Besides, the Potency was 0.106 µM (active) in [9]; 0.119 µM (active) in experiment [11]; 0.106 µM (active) in [4]; 0.0298 µM (active) in experiment [5]; 0.266 µM (active) in experiment [8].
Take `CC(C)(C)C(O)C(Oc1ccc(-c2ccccc2)cc1)n1cncn1` (stereo not given): the Potency in experiment [1] is 54.9 µM (active); in experiment [8], 54.5 µM (active). For the same compound, the Potency result in experiment [3], in experiment [11], in [5] and in [14] was “inactive” each time.
`Cc1cc(C(F)(C(F)(F)F)C(F)(F)F)ccc1NC(=O)c1cccc(I)c1C(=O)NC(C)(C)CS(C)(=O)=O`: the Potency entry in experiment [2], in [9], in experiment [13], in experiment [10], in experiment [3] and in [11] was “inactive” in each case. The Potency result in experiment [4], in experiment [6], in [7], in [14] and in [12] was “inactive” in each case.
Turning to `Cc1cc(C(C)(C)c2cc(C)c(O)c(C)c2)cc(C)c1O`, the Potency in experiment [1] is 47.4 µM (active); in experiment [9] it was 52.7 µM (active); in [10], 41.8 µM (active); in experiment [6], 4.69 µM (active); in [12], 33.2 µM (active). Moreover, the Potency result in experiment [3], in [5] and in [14] was “inactive” each time.
For `COP(=S)(OC)Oc1cc(Cl)c(Br)cc1Cl`, the Potency entry in experiment [2], in experiment [9], in experiment [13], in [10], in experiment [11] and in experiment [4] was “inactive” each time. Also, the Potency result in [5], in [7] and in [12] was “inactive” in each case. Moreover, the Potency in experiment [6] was 54.5 µM (active).
On to `Fc1cccc(Cl)c1CCl`, for which the Potency result in experiment [2], in experiment [9], in experiment [13], in experiment [10], in experiment [3] and in [4] was “inactive” in each case. The Potency entry in [5] and in experiment [12] was “inactive” each time.
